Results from PubChem BioAssay (NCI).
This is part of a sample that, as a whole, favours compounds with a hit. Of some 79,000 tested, about 15% had one in any assay. Active and inactive are the calls of the source. No stated cut-off is given here; in the data, active means growth inhibition above about 70%; inactive means the rest. Residues, ends and D or L forms follow the SMILES beside them. *: point of attachment. Fmoc = O=C(OCC1c2ccccc2-c2ccccc21)*; Boc = CC(C)(C)OC(=O)*

What was measured:
[1] = NCI Yeast Anticancer Drug Screen. Data for the rad52 strain (AID 147);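 further: 0% = growth of vehicle-treated control cultures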; settings: S. cerevisiae rad52 mutant growth inhibition, active compounds read high
Procedure, shortened: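 Screen used a yeast mutant impaired in DNA repair. After compound exposure, growth was measured. Values reflect inhibition compared with vehicle-treated cells.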

[2] = NCI Yeast Anticancer Drug Screen. Data for the wt1 strain (AID 149);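 further: 0% = growth of vehicle-treated wt1 cultures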; settings: S. cerevisiae wt1 strain (SPY 50644) growth inhibition, active compounds read high
Procedure, shortened: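 Using yeast strain wt1, compound-induced growth inhibition was determined against vehicle-treated cultures.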

[3] = NCI Yeast Anticancer Drug Screen. Data for the rad50EPP+ strain (AID 151);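 further: 0% = growth of vehicle-treated control cultures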; settings: S. cerevisiae rad50 mutant strain, active compounds read high
Procedure, shortened: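 Exposing the rad50EPP+ strain to each compound, growth was compared with vehicle-only cultures to give inhibition.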

[4] = NCI Yeast Anticancer Drug Screen. Data for the mgt1 strain (AID 153); settings: S. cerevisiae mgt1 mutant growth inhibition, active compounds read high
Procedure, shortened: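 Genetically defined yeast (mgt1) treated with compound; inhibition of growth expressed against vehicle-treated controls.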

[5] = NCI Yeast Anticancer Drug Screen. Data for the rad50 strain (AID 155);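 further: 0% = growth of vehicle-only cultures of the same strain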; settings: S. cerevisiae rad50 strain growth inhibition, active compounds read high
Procedure, shortened: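 Relative growth inhibition (compound vs vehicle) was measured in yeast with a defined repair-gene alteration.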

[6] = NCI Yeast Anticancer Drug Screen. Data for the mec2-1 strain (AID 157); settings: S. cerevisiae mec2-1 strain, active compounds read high
Procedure, shortened: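 Readout is yeast growth inhibition, normalised to vehicle-treated controls, in the mec2-1 strain exposed to compound.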

[7] = NCI Yeast Anticancer Drug Screen. Data for the rad14 strain (AID 159);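 further: 0% = growth of vehicle-treated control cultures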; settings: S. cerevisiae rad14 strain growth inhibition, active compounds read high
Procedure, shortened: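 Screen for anticancer potential: a yeast strain altered in DNA damage repair is grown with compound, and reduced growth is quantified against vehicle controls.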

[8] = NCI Yeast Anticancer Drug Screen. Data for the sgs1 mgt1 strain (AID 161);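 further: 0% = growth of cultures given vehicle only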; settings: S. cerevisiae sgs1 mgt1 strain, active compounds read high
Procedure, shortened: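 Percent growth inhibition was derived by comparing compound-exposed mutant yeast with vehicle-exposed cultures. The strain carries alterations in DNA damage repair.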

[9] = NCI Yeast Anticancer Drug Screen. Data for the CLN2oe strain (AID 163);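 further: 0% = growth of vehicle-only control cultures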; settings: S. cerevisiae CLN2oe strain, active compounds read high
Procedure, shortened: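 Values reflect how much compound exposure reduced yeast growth, referenced to vehicle-exposed cells. Assay organism is a strain with a defined genetic change affecting cell-cycle control.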

[10] = NCI Yeast Anticancer Drug Screen. Data for the cln2 rad14 strain (AID 165);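 further: 0% = growth equal to vehicle treated cultures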; settings: S. cerevisiae cln2 rad14 strain, active compounds read high
Procedure, shortened: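 Relative to vehicle controls, growth inhibition of compound-treated cln2 rad14 yeast was recorded.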

[11] = NCI Yeast Anticancer Drug Screen. Data for the bub3 strain (AID 167); settings: S. cerevisiae bub3 mutant strain, active compounds read high
Procedure, shortened: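 Screening used yeast with an engineered genetic alteration affecting cell cycle control. Compound-exposed cultures were compared with vehicle cultures, and reduced growth was taken as inhibition.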

[12] = NCI Yeast Anticancer Drug Screen. Data for the wt2 strain (AID 169);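 further: 0% = growth of vehicle-treated yeast cultures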; settings: S. cerevisiae wt2 strain growth inhibition, active compounds read high
Procedure, shortened: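 Values express reduction in yeast growth under compound treatment, referenced to vehicle-treated cells.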

[13] = NCI Yeast Anticancer Drug Screen. Data for the mlh1 strain (AID 171);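 further: 0% = growth of vehicle-treated control cultures of the same strain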; settings: S. cerevisiae mlh1 strain growth inhibition, active compounds read high
Procedure, shortened: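 Steps: expose the defined-mutant yeast strain to compound; expose a parallel culture to vehicle; measure growth; express compound effect as inhibition relative to the vehicle culture.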

[14] = NCI Yeast Anticancer Drug Screen. Data for the sgs1 strain (AID 173);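 further: 0% = growth of vehicle-only control cultures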; settings: S. cerevisiae sgs1 mutant, active compounds read high
Procedure, shortened: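 Treat defined-mutant yeast with compound; measure growth; calculate inhibition relative to vehicle-treated cells.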

[15] = NCI Yeast Anticancer Drug Screen. Data for the mlh1 rad18 strain (AID 175); settings: S. cerevisiae mlh1 rad18 strain growth inhibition, active compounds read high
Procedure, shortened: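 Test agents were incubated with a yeast strain of defined genotype (DNA damage repair defect). Inhibition of growth was derived by comparison with vehicle-exposed cultures.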

[16] = NCI Yeast Anticancer Drug Screen. Data for the rad18 strain (AID 177); settings: S. cerevisiae rad18 mutant growth inhibition, active compounds read high
Procedure, shortened: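 A genetically defined yeast mutant impaired in DNA damage repair was treated with test compounds, then its growth was measured against cultures receiving vehicle alone.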

[17] = at 5.0 µM (retest, dose inferred, filed as 0.5)
[18] = at 50.0 µM (retest, dose inferred, filed as 5.0)

Measured: growth inhibition

CC(C)(C)OC(=O)NCCCCC(NC(=O)C(Cc1c[nH]c2ccccc12)NC(=O)OCC1c2ccccc2-c2ccccc21)C(=O)O (stereo unspecified) (Fmoc-Trp-Lys(Boc)-OH; configuration not given here)
active: [4]; at 100.0 µM 75% | [7]; at 100.0 µM 70% | [10]; at 50.0 µM 82.8% | [13]; at 100.0 µM 70%
inactive: [1]; at 1.2 µM -3% | [1]; at 3.7 µM 0% | [1]; at 11.0 µM -2% | [1]; at 33.0 µM 10% | [1]; at 100.0 µM 58% | [2]; at 1.2 µM -2% | [2]; at 3.7 µM -2% | [2]; at 11.0 µM -3% | [2]; at 33.0 µM 2% | [2]; at 100.0 µM 50% | [3]; at 1.2 µM -1% | [3]; at 3.7 µM 0% | [3]; at 11.0 µM 2% | [3]; at 33.0 µM 2% | [3]; at 100.0 µM -5% | [4]; at 1.2 µM 0% | [4]; at 3.7 µM 2% | [4]; at 11.0 µM -4% | [4]; at 33.0 µM 8% | [5]; at 1.2 µM -3% | [5]; at 3.7 µM -1% | [5]; [17] -19% | [5]; at 11.0 µM -3% | [5]; at 33.0 µM 11% | [5]; [18] 22% | [5]; at 50.0 µM 15.4% | [5]; at 100.0 µM 56% | [6]; at 1.2 µM -1% | [6]; at 3.7 µM -4% | [6]; [17] 1% | [6]; at 11.0 µM -4% | [6]; at 33.0 µM 9% | [6]; [18] 36% | [6]; at 50.0 µM 42.6% | [6]; at 100.0 µM 52% | [7]; at 1.2 µM -1% | [7]; at 3.7 µM 0% | [7]; at 11.0 µM 1% | [7]; at 33.0 µM 28% | [8]; [17] -13% | [8]; [18] 21% | [8]; at 50.0 µM 36.1% | [9]; at 1.2 µM 4% | [9]; at 3.7 µM 1% | [9]; at 11.0 µM -7% | [9]; at 33.0 µM 17% | [9]; at 100.0 µM 66% | [10]; [17] 37% | [10]; [18] 21% | [11]; at 1.2 µM -3% | [11]; at 3.7 µM -1% | [11]; [17] -19% | [11]; at 11.0 µM -1% | [11]; at 33.0 µM 6% | [11]; [18] 5% | [11]; at 50.0 µM 18.4% | [11]; at 100.0 µM 59% | [12]; at 1.2 µM 0% | [12]; at 3.7 µM -2% | [12]; at 11.0 µM -4% | [12]; at 33.0 µM 1% | [12]; at 100.0 µM 61% | [13]; at 1.2 µM -1% | [13]; at 3.7 µM -1% | [13]; at 11.0 µM -2% | [13]; at 33.0 µM 10% | [14]; at 1.2 µM -1% | [14]; at 3.7 µM 0% | [14]; at 11.0 µM 0% | [14]; at 33.0 µM 11% | [14]; at 100.0 µM 61% | [15]; [17] -11% | [15]; [18] 50% | [15]; at 50.0 µM 60.6% | [16]; at 1.2 µM -1% | [16]; at 3.7 µM -2% | [16]; at 11.0 µM -2% | [16]; at 33.0 µM 8% | [16]; at 100.0 µM 59%

COc1cc([C@@H]2c3cc4c(cc3[C@@H](NC(=O)NO)[C@H]3COC(=O)[C@H]23)OCO4)cc(OC)c1O
inactive: [1]; at 1.2 µM -2% | [1]; at 3.7 µM 2% | [1]; at 11.0 µM 10% | [1]; at 33.0 µM 48% | [2]; at 1.2 µM -3% | [2]; at 3.7 µM -2% | [2]; at 11.0 µM 1% | [2]; at 33.0 µM -1% | [2]; at 100.0 µM 4% | [3]; at 1.2 µM -2% | [3]; at 3.7 µM 0% | [3]; at 11.0 µM 2% | [3]; at 33.0 µM 2% | [3]; at 100.0 µM 9% | [4]; at 1.2 µM -5% | [4]; at 3.7 µM -3% | [4]; at 11.0 µM -2% | [4]; at 33.0 µM 14% | [4]; at 100.0 µM 4% | [5]; at 1.2 µM 0% | [5]; at 3.7 µM 1% | [5]; [17] 13% | [5]; at 11.0 µM 10% | [5]; at 33.0 µM 47% | [6]; at 1.2 µM -1% | [6]; at 3.7 µM 1% | [6]; [17] 7% | [6]; at 11.0 µM 0% | [6]; at 33.0 µM 1% | [6]; [18] -13% | [6]; at 50.0 µM -12.1% | [6]; at 100.0 µM 17% | [7]; at 1.2 µM -4% | [7]; at 3.7 µM -4% | [7]; at 11.0 µM -6% | [7]; at 33.0 µM -2% | [7]; at 100.0 µM 8% | [8]; [17] -2% | [8]; [18] 2% | [8]; at 50.0 µM -3.9% | [9]; at 1.2 µM -2% | [9]; at 3.7 µM -7% | [9]; at 11.0 µM -1% | [9]; at 33.0 µM -12% | [9]; at 100.0 µM 0% | [10]; [17] 6% | [10]; [18] 9% | [10]; at 50.0 µM 1.4% | [11]; at 1.2 µM -3% | [11]; at 3.7 µM -3% | [11]; [17] 3% | [11]; at 11.0 µM -2% | [11]; at 33.0 µM -4% | [11]; [18] -13% | [11]; at 50.0 µM -5.95% | [11]; at 100.0 µM -3% | [12]; at 1.2 µM 0% | [12]; at 3.7 µM 0% | [12]; at 11.0 µM 3% | [12]; at 33.0 µM 2% | [12]; at 100.0 µM 5% | [13]; at 1.2 µM 0% | [13]; at 3.7 µM -2% | [13]; at 11.0 µM 1% | [13]; at 33.0 µM 2% | [13]; at 100.0 µM 7% | [14]; at 1.2 µM -1% | [14]; at 3.7 µM 1% | [14]; at 11.0 µM 3% | [14]; at 33.0 µM 3% | [14]; at 100.0 µM 12% | [15]; [17] 5% | [15]; [18] -14% | [15]; at 50.0 µM 12.7% | [16]; at 1.2 µM -2% | [16]; at 3.7 µM -1% | [16]; at 11.0 µM 17% | [16]; at 33.0 µM -1% | [16]; at 100.0 µM 8%
active: [1]; at 100.0 µM 88% | [5]; [18] 79% | [5]; at 50.0 µM 71.5% | [5]; at 100.0 µM 86%
